Shown are actives, neighbours in structure and some others; about 3% of the full set was active somewhere.
TWEAK Fn14 block – inhibitors of TWEAK-Fn14 signaling, primary screen, luciferase reporter cells, uHTS. TWEAK-stimulated Fn14 reporter cells, luciferase luminescence, 8 h. inhibition, % at 10 µM. hit rate 2% among 360,000. AID 1159606, 2016; in the data active = inhibition above about 50%
EBV LMP1 NFkB – EBV LMP1-driven NF-kappaB luciferase reporter inhibitors, primary screen, cell-based, luminescence, single point. AID 504558, 2011. inhibition, % at 12.5 µM. LMP1-induced NF-kappaB luciferase reporter cells. hit rate 0.69% among 350,000; in the data active = inhibition above about 41%; inconclusive = no clear call, values can overlap the other calls
LGR2 inh – inhibitors of bursicon-induced LGR2 CRE-luciferase signal, primary screen, cell-based, HEK293, CRE-luciferase reporter, bursicon stimulation; inhibition, % at 9.99 µM; bursicon-stimulated, 4 h; Drosophila bursicon receptor LGR2 (rickets); hit rate 0.35% among 380,000; AID 720647, 2013;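 active = drop in luminescence signal, shown as inhibition above about 50% in the replicate tests, limit read from the data, passing the limit was not always enough; inconclusive = probably only some replicates passing the limit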;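 note: agonist challenge used bursicon conditioned medium at about half maximal strength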
MITF TRPM1 HTS – activators of MITF-driven TRPM1 promoter reporter, primary screen, cell-based, SK-MEL-5, luciferase, single point; SK-MEL-5 TRPM1-promoter luciferase, 24 h; % of positive control, neutral wells = 0; activation, % at 12.5 µM; hit rate 0.75% among 300,000;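 active = mean activation of at least 80% with every replicate also reaching 80%; inconclusive = mean reaches 80% but some replicate falls short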
TROY NFkB inh – inhibitors of TROY-driven NF-kB signaling, primary screen, Q293 LMP1-TROYcd cells, NF-kB luciferase, uHTS | Q293 LMP1-TROYcd NF-kB luciferase reporter, 4 h | inhibition, % at 10 µM | hit rate 0.98% among 360,000 | AID 1347056, 2019;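 active = compounds whose plate-normalised and pattern-corrected inhibition of the luciferase reporter signal at the single screening dose is 50% or more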
MITF TRPM1 inh – inhibitors of MITF-dependent TRPM1 promoter reporter, primary screen, cell-based, SK-MEL-5, single point, luciferase; SK-MEL-5 TRPM1 promoter luciferase, 24 h; inhibition, % at 12.5 µM; AID 488899, 2010; hit rate 0.83% among 330,000;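 active = mean inhibition across replicates of 60% or more, whatever share of single replicates reaches that level; inconclusive = some that reach 60%, reason not given; inactive = mean inhibition across replicates below 60%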
Large screens that a line does not name were inactive.

CCCCCN1C(=O)c2cc(OC)ccc2[C@@]2(C(=O)OCC)Cc3cc(Cl)ccc3[C@@H]12	TWEAK Fn14 block 77, LGR2 inh 67, TROY NFkB inh 52 (no result: EBV LMP1 NFkB, MITF TRPM1 HTS, MITF TRPM1 inh)
CCOC(=O)[C@]12Cc3cc(OC)c(OC)cc3[C@H]1N(Cc1ccccc1)C(=O)c1ccccc12	none
COC(=O)[C@@H]1[C@@H](CO)[C@@H]2Cn3c(ccc(-c4ccccc4F)c3=O)[C@H]1N2Cc1cccnc1	none (no result: TWEAK Fn14 block, EBV LMP1 NFkB, MITF TRPM1 HTS, TROY NFkB inh, MITF TRPM1 inh)
O=C(Cc1ccccn1)N1CCCCN2[C@@H](CO)[C@@H](c3ccc(-c4ccccc4)cc3)[C@@H]2C1	none (no result: TWEAK Fn14 block, EBV LMP1 NFkB, MITF TRPM1 HTS, TROY NFkB inh, MITF TRPM1 inh)
C[C@]12CC[C@H]3[C@@H](CC[C@]4(O)C[C@@H](O)CC[C@]34C=O)[C@@]1(O)CC[C@@H]2C1=CC(=O)OC1	TWEAK Fn14 block 75, LGR2 inh 84, MITF TRPM1 inh 86
COc1cc2c(cc1O)C[C@H]1c3c(cc(O)c(OC)c3-2)CCN1C	none
C[C@H]1C[C@@H](C)C(=O)[C@@H]([C@H](O)CC2CC(=O)NC(=O)C2)C1	TWEAK Fn14 block 86, EBV LMP1 NFkB 74, LGR2 inh 95, TROY NFkB inh 66 (no result: MITF TRPM1 HTS, MITF TRPM1 inh)
CC12CCC3C(CCC4(O)CC(O)CCC34C=O)C1(O)CCC2C1=CC(=O)OC1 (stereo unspecified)	TWEAK Fn14 block 71, EBV LMP1 NFkB inconclusive, LGR2 inh 84, MITF TRPM1 inh 82
CCOC(=O)[C@]12Cc3cc(OC)ccc3[C@H]1N(Cc1ccccc1)C(=O)c1cc(OC)ccc12	none (no result: EBV LMP1 NFkB, MITF TRPM1 HTS, MITF TRPM1 inh)
Cc1ccccc1S(=O)(=O)N1[C@@H]2Cn3c(ccc(-c4cccnc4)c3=O)[C@H]1[C@@H](C(=O)O)[C@@H]2CO	none (no result: TWEAK Fn14 block, EBV LMP1 NFkB, MITF TRPM1 HTS, TROY NFkB inh, MITF TRPM1 inh)
Cc1ccc(CN2C(=O)NC(=O)C3(Cc4c(nc5ccccn5c4=O)N4CCCCCC43)C2=O)cc1 (stereo unspecified)	TROY NFkB inh 87 (no result: LGR2 inh)
COc1cc2c(c(OC)c1OC)-c1ccc(O)c(=O)cc1[C@@H](NC(C)=O)CC2	none
CCCNC(=O)N1[C@@H]2Cn3c(ccc(-c4ccccc4OC)c3=O)[C@H]1[C@@H](C(=O)O)[C@@H]2CO	none (no result: TWEAK Fn14 block, EBV LMP1 NFkB, MITF TRPM1 HTS, TROY NFkB inh, MITF TRPM1 inh)
COc1cc2c(c(OC)c1OC)-c1ccc(O)cc1[C@@H](NC(C)=O)CC2	MITF TRPM1 inh 65
CC1CN=C(Nc2cccc3ccccc23)S1 (stereo unspecified)	TROY NFkB inh 53 (no result: LGR2 inh)
O=C(O)[C@H]1[C@H](CO)[C@H]2Cn3c(ccc(C4=CCCCC4)c3=O)[C@@H]1N2C(=O)Cc1ccccn1	none (no result: TWEAK Fn14 block, EBV LMP1 NFkB, MITF TRPM1 HTS, TROY NFkB inh, MITF TRPM1 inh)
COc1cc2c3c(c1OC)Oc1ccc(cc1)C[C@H]1c4c(cc(OC)c(OC)c4Oc4ccc(cc4)C[C@@H]3N(C)CC2)CCN1C	MITF TRPM1 inh 91
CC12CC[C@H]3[C@@H](CCC4(O)C[C@H](O)CCC34/C=N/NC(=O)c3ccccc3Cl)C1(O)CCC2C1=CC(=O)OC1 (stereo partly specified)	none
CC(=O)NC(C)Cc1ccccc1 (stereo unspecified)	TWEAK Fn14 block 81 (no result: TROY NFkB inh)
COc1ccc(OC(=O)N(C)C[C@@H]2OCc3ccccc3-c3c(n(C)c4ccccc34)C(=O)N([C@@H](C)CO)C[C@@H]2C)cc1	none (no result: TWEAK Fn14 block, EBV LMP1 NFkB, MITF TRPM1 HTS, TROY NFkB inh, MITF TRPM1 inh)
C[C@]12CCC3C(CCC4=CC(O)CC[C@@]43/C=N/O)C1(O)CCC2C1=CC(=O)OC1 (stereo partly specified)	TWEAK Fn14 block 84, LGR2 inh 82, MITF TRPM1 inh 86
COc1ccc(OC(=O)N(C)C[C@H]2OCc3ccccc3-c3c(n(C)c4ccccc34)C(=O)N([C@H](C)CO)C[C@@H]2C)cc1	none (no result: TWEAK Fn14 block, EBV LMP1 NFkB, MITF TRPM1 HTS, TROY NFkB inh, MITF TRPM1 inh)
CN1CCN(C(=O)COc2ccc(-c3nc4ccccc4s3)cc2)CC1	TWEAK Fn14 block 52, EBV LMP1 NFkB 59 (no result: LGR2 inh)
COc1cc2c(c(OC)c1OC)-c1ccc(O)cc1C(NC(C)=O)CC2 (stereo unspecified)	MITF TRPM1 inh 61
COc1cc2c3cc1Oc1c(OC)c(OC)cc4c1[C@H](Cc1ccc(cc1)Oc1cc(ccc1O)C[C@H]3N(C)CC2)N(C)CC4	MITF TRPM1 inh 80 (no result: LGR2 inh)
COc1cc2c3cc1Oc1cc(ccc1O)C[C@@H]1c4c(cc(OC)c(O)c4Oc4cccc(c4)C[C@@H]3N(C)CC2)CC[N+]1(C)C	none
O=C(c1ccco1)c1cn(Cc2ccccc2)c2ccccc12	TWEAK Fn14 block 102
C[C@H]1O[C@@H](OC2CC[C@]3(C=O)[C@H]4CC[C@]5(C)[C@@H](C6=CC(=O)OC6)CC[C@]5(O)[C@@H]4CC[C@]3(O)C2)CC2OC(C)(C)OC21 (stereo partly specified)	TWEAK Fn14 block 81, EBV LMP1 NFkB 65, LGR2 inh 81, MITF TRPM1 inh 67
CCOC(=O)[C@]12Cc3cc(Cl)ccc3[C@H]1N(Cc1ccccc1)C(=O)c1cc(OC)ccc12	TWEAK Fn14 block 52, LGR2 inh inconclusive (no result: EBV LMP1 NFkB, MITF TRPM1 HTS, MITF TRPM1 inh)
Cc1ccc(NC(=O)c2ncn(CCCNCCN3CCOCC3)n2)cc1C	TWEAK Fn14 block 70
COCC#Cc1ccc([C@@H]2[C@H]3CN(C(=O)Cc4ccccn4)CCCCN3[C@H]2CO)cc1	none (no result: TWEAK Fn14 block, EBV LMP1 NFkB, MITF TRPM1 HTS, TROY NFkB inh, MITF TRPM1 inh)
Cc1ccc(-c2cc(-c3ccc(C)cc3)[n+](C)o2)cc1	MITF TRPM1 inh 63
CCOC(=O)[C@]12Cc3cc4ccccc4cc3[C@H]1N(Cc1ccccc1)C(=O)c1ccccc12	TWEAK Fn14 block 68 (no result: EBV LMP1 NFkB, MITF TRPM1 HTS, MITF TRPM1 inh)
CC12CCC3C(CCC4(O)CC(O)CCC34C=NO)C1(O)CCC2C1=COC(=O)C1 (stereo unspecified)	TWEAK Fn14 block 76, EBV LMP1 NFkB 62, MITF TRPM1 inh 69 (no result: LGR2 inh, MITF TRPM1 HTS)
CN(C)C(=O)[C@@H]1[C@@H](CO)[C@@H]2Cn3c(cccc3=O)[C@H]1N2CC1CC1	none (no result: TWEAK Fn14 block, EBV LMP1 NFkB, MITF TRPM1 HTS, TROY NFkB inh, MITF TRPM1 inh)
COc1cc2c3cc1Oc1cc(ccc1O)C[C@@H]1c4c(cc(OC)c(O)c4Oc4ccc(cc4)C[C@H]3N(C)CC2)CCN1C	EBV LMP1 NFkB 83
NC(Cc1ccc(O)cc1)C(=O)NN=Cc1ccc(N(CCCl)CCCl)cc1 (stereo unspecified)	EBV LMP1 NFkB 48
CCOC(=O)[C@]12Cc3cc4ccccc4cc3[C@H]1N(Cc1ccccc1)C(=O)c1cc(OC)ccc12	TWEAK Fn14 block 56 (no result: EBV LMP1 NFkB, MITF TRPM1 HTS, MITF TRPM1 inh)
N[C@@H](Cc1ccc(N(CCCl)CCCl)cc1)C(=O)O	EBV LMP1 NFkB 50
CCCCN=C[C@]12CCC(O)CC1(O)CCC1[C@@H]2CC[C@]2(C)[C@H](C3C=CC(=O)O3)CCC12O (stereo partly specified)	TWEAK Fn14 block 76, LGR2 inh 85, MITF TRPM1 inh 78
CCOC(=O)[C@]12Cc3ccccc3[C@H]1N(Cc1ccccc1)C(=O)c1cc(OC)ccc12	none (no result: EBV LMP1 NFkB, MITF TRPM1 HTS, MITF TRPM1 inh)
